{"source": "the supplement of paper PMC7830784", "note": "Where a name gives a salt, the structure may show the parent alone."}
{"system": "Brugia pahangi adult female", "assay": "IC50 motility inhibition on day 3", "conditions": "3 days", "procedure": "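Single adult female Brugia pahangi worms in 24-well plates (RPMI-1640, 5% FBS, 37 °C) were treated with 10 µM of each compound from a 2121-drug library (4 replicates; 1% DMSO vehicle and 10 µM auranofin controls). Motility was recorded with WormAssay dark-field imaging, and % inhibition of motility on day 3 is relative to vehicle. IC50 values for selected hits come from a 6-point dilution series (30 to 0.1 µM) fitted in GraphPad Prism.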", "units": {"IC50 motility inhibition on day 3": "µM"}}
{"molecule": "Oc1ccc(Cl)c2cccnc12", "note": "[cloxyquin]", "IC50 motility inhibition on day 3": 4.9}
{"molecule": "Cc1cc(C(C)(C)CC(C)(C)C)ccc1OCCOCC[N+](C)(C)Cc1ccccc1", "note": "[methylbenzethonium chloride]", "IC50 motility inhibition on day 3": 3.46}
{"molecule": "Oc1c(Cl)cc(Cl)c(Cl)c1Cc1c(O)c(Cl)cc(Cl)c1Cl", "note": "[hexachlorophene]", "IC50 motility inhibition on day 3": 1.7}
{"molecule": "COc1cc(C)c2c(Oc3cccc(C(F)(F)F)c3)c(OC)cc(NC(C)CCCN)c2n1", "note": "(stereo not given) [Tafenoquine Succinate]", "IC50 motility inhibition on day 3": 14.1}
{"molecule": "CCCCC(CC)COC(=O)CC(C(=O)OCC(CC)CCCC)S(=O)(=O)O", "note": "(stereo not given) [docusate sodium]", "IC50 motility inhibition on day 3": 0.294}
{"molecule": "Clc1ccc(Cn2c(CN3CCCC3)nc3ccccc32)cc1", "note": "[clemizole hydrochloride]", "IC50 motility inhibition on day 3": 6.51}
{"molecule": "O=C(Nc1ncc([N+](=O)[O-])s1)c1ccccc1O", "note": "[Tizoxanide]", "IC50 motility inhibition on day 3": 3.4}
{"molecule": "CC(=O)Oc1ccccc1C(=O)Nc1ncc([N+](=O)[O-])s1", "note": "[nitazoxanide]", "IC50 motility inhibition on day 3": 5.78}
{"molecule": "O=C(Nc1ccc([N+](=O)[O-])cc1Cl)c1cc(Cl)ccc1O", "note": "[niclosamide]", "IC50 motility inhibition on day 3": 1.17}
{"molecule": "O=C(CCN1CCC(c2ccccc2)C1)c1ccc2c(c1)OCCO2", "note": "(stereo not given) [Proroxan]", "IC50 motility inhibition on day 3": 8.53}
{"molecule": "C[n+]1c2cc(N)ccc2cc2ccc(N)cc21", "note": "[acriflavinium hydrochloride]", "IC50 motility inhibition on day 3": 4.62}
{"molecule": "Clc1ccc(C(Cn2ccnc2)OCc2ccsc2Cl)c(Cl)c1", "note": "(stereo not given) [tioconazole]", "IC50 motility inhibition on day 3": 3.18}
{"molecule": "CC(C)/N=c1\\cc2n(-c3ccc(Cl)cc3)c3ccccc3nc-2cc1Nc1ccc(Cl)cc1", "note": "[clofazimine]", "IC50 motility inhibition on day 3": "> 30"}
{"molecule": "O=C(Nc1ccc([N+](=O)[O-])cc1Cl)c1ccccc1O", "IC50 motility inhibition on day 3": 2.6}
{"molecule": "Cc1cc(/C=C/c2ccc3cc(N(C)C)ccc3[n+]2C)c(C)n1-c1ccccc1", "note": "[pyrvinium pamoate]", "IC50 motility inhibition on day 3": "< 0.1"}
{"molecule": "O=C1CN(/N=C/c2ccc([N+](=O)[O-])o2)C(=O)N1", "note": "[nitrofurantoin]", "IC50 motility inhibition on day 3": 11.6}
{"molecule": "N=C(NCCCCCCNC(=N)NC(=N)Nc1ccc(Cl)cc1)NC(=N)Nc1ccc(Cl)cc1", "note": "[chlorhexidine]", "IC50 motility inhibition on day 3": 9.13}
{"molecule": "O=C1C(O)=C([C@H]2CC[C@H](c3ccc(Cl)cc3)CC2)C(=O)c2ccccc21", "note": "[atovaquone]", "IC50 motility inhibition on day 3": 4.16}
{"molecule": "COc1cc(NC(C)CCCN)c2ncccc2c1", "note": "(stereo not given) [primaquine diphosphate]", "IC50 motility inhibition on day 3": 5.06}
{"molecule": "COC(=O)C1=C(C)NC(C)=C(C(=O)OC(C)C)C1c1cccc2nonc12", "note": "(stereo not given) [isradipine]", "IC50 motility inhibition on day 3": 2.75}
{"molecule": "Cc1cc(CC(C)CC(C)(C)C)n(O)c(=O)c1", "note": "(stereo not given) [piroctone olamine]", "IC50 motility inhibition on day 3": 0.883}
{"molecule": "Clc1ccccc1C(c1ccccc1)(c1ccccc1)n1ccnc1", "note": "[clotrimazole]", "IC50 motility inhibition on day 3": 5.5}
{"molecule": "Oc1c(Cl)cc(Cl)c2cccnc12", "note": "[chloroxine]", "IC50 motility inhibition on day 3": 0.803}
{"molecule": "C=C(CC)C(=O)c1ccc(OCC(=O)O)c(Cl)c1Cl", "note": "[ethacrynic acid]", "IC50 motility inhibition on day 3": 2.6}
{"molecule": "CCCCCCCCCCCCCCCC[N+](C)(C)CCN(Cc1ccc(OC)cc1)c1ncccn1", "note": "[thonzonium bromide]", "IC50 motility inhibition on day 3": 1.07}
{"molecule": "COC(=O)C1=C(C)NC(C)=C(C(=O)OCC(C)C)C1c1ccccc1[N+](=O)[O-]", "note": "(stereo not given) [nisoldipine]", "IC50 motility inhibition on day 3": 9.81}
{"molecule": "Oc1c(Cl)cc(Cl)cc1Sc1cc(Cl)cc(Cl)c1O", "note": "[bithionol]", "IC50 motility inhibition on day 3": 6.1}
{"molecule": "CN(C)c1ccc(C(=C2C=CC(=[N+](C)C)C=C2)c2ccc(N(C)C)cc2)cc1", "note": "[gentian violet]", "IC50 motility inhibition on day 3": 0.3}
{"molecule": "Oc1c(I)cc(I)c2cccnc12", "note": "[iodoquinol]", "IC50 motility inhibition on day 3": 1.9}
{"molecule": "Clc1ccc(CSC(Cn2ccnc2)c2ccc(Cl)cc2Cl)cc1", "note": "(stereo not given) [sulconazole nitrate]", "IC50 motility inhibition on day 3": 4.62}
{"molecule": "Cc1cc2nc3c(=O)[nH]c(=O)nc-3n(C[C@H](O)[C@H](O)[C@H](O)CO)c2cc1C", "note": "[riboflavin]", "IC50 motility inhibition on day 3": 16}
{"molecule": "CCCCCCCCCCCCC[N+](C)(C)Cc1ccccc1", "note": "[benzalkonium chloride]", "IC50 motility inhibition on day 3": 1.9}
{"molecule": "O=C1c2cccc(O)c2C(=O)c2c(O)cccc21", "note": "[dantron]", "IC50 motility inhibition on day 3": 18.3}
{"molecule": "CCCCCCCCCCCCCCCC[N+](C)(C)C", "note": "[cetrimonium bromide]", "IC50 motility inhibition on day 3": 6.16}
{"molecule": "C[n+]1cc2c3c(ccc2c2ccc4cc5c(cc4c21)OCO5)OCO3", "note": "[Sanguinarine chloride]", "IC50 motility inhibition on day 3": 6.08}
{"molecule": "Oc1c(I)cc(Cl)c2cccnc12", "note": "[clioquinol]", "IC50 motility inhibition on day 3": 2.61}
{"molecule": "Clc1ccc(COC(Cn2ccnc2)c2ccc(Cl)cc2Cl)c(Cl)c1", "note": "(stereo not given) [miconazole nitrate]", "IC50 motility inhibition on day 3": 3.3}
{"molecule": "CC(=O)OC[C@H]1O[C@@H]([S-])[C@H](OC(C)=O)[C@@H](OC(C)=O)[C@@H]1OC(C)=O.CCP(CC)CC.[Au+]", "note": "[Auranofin]", "IC50 motility inhibition on day 3": 0.7}
{"molecule": "CCCCCCCCNC(C)C(O)c1ccc(SC(C)C)cc1", "note": "(stereo not given) [suloctidil]", "IC50 motility inhibition on day 3": 3.66}
{"molecule": "CSc1ccc2c(c1)N(CCC1CCCCN1C)c1ccccc1S2", "note": "(stereo not given) [Thioridazine hydrochloride]", "IC50 motility inhibition on day 3": 8.08}
